Several values for one entry are separate records, joined by “and”; a condition that tells them apart may be missing. Equal values may be shown once. Inconclusive results are not listed. Unmarked numbers belong to inactive results. Activity calls are given as the source filed them. Calls follow the shape of the dose curve; as a rule, active = well fitted activation curve with a large enough effect; inconclusive = small, poorly fitted or top-dose-only effect; inactive = no such curve, though single readings can be large or run the other way.
Potency is read from the fitted curve at half-maximal effect.

Chain of Cellular tumor antigen p53 (Homo sapiens) (P04637 whole entry, looked up): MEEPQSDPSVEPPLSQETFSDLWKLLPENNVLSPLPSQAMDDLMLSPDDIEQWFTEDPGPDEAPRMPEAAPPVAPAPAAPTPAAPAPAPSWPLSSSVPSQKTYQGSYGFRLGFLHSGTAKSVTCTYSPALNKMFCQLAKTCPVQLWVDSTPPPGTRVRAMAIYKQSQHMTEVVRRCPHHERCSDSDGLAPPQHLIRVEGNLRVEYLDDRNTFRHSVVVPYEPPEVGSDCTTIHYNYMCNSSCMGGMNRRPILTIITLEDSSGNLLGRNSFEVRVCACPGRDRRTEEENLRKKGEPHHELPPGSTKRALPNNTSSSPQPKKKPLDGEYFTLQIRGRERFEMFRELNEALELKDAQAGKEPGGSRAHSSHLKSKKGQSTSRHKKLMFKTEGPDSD

This test has as its target Cellular tumor antigen p53 (Homo sapiens) (UniProt P04637). In words: Primary qHTS for small molecule compounds that upregulate eGFP-tagged delta133p53alpha (in N-terminal) cells. (AID 2060322). Also: nearly all actives have a fitted effect of over 75% in size.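 As to activation: cells pre-induced with doxycycline then dosed without doxycycline; series mostly up to about 56 µM; 0% = DMSO vehicle and 100% = reference activator.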 Particulars: NCI-H358 eGFP-delta133p53alpha fluorescence, 24 h; activation: hits give high values. The gist of the method:
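NCI-H358 cells pre-induced 24 h with 10 ng/ml doxycycline for eGFP-delta133p53alpha, plated dox-free and exposed 24 h at 37C to titrated compounds. Fixed, Hoechst-stained; gated GFP peak intensity by laser scanning cytometry, normalized to DMSO (0%) and 57.5 uM 5-azacytidine (100%).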
A general note: In qHTS, concentration-response curves come from the screen itself.
For `C=C1CCC[C@]2(C)CC[C@@H](C(=C)C(=O)O)[C@H](O)[C@@H]12`, the activation is -7.63%. The same measure, in the same setting: then `Cc1cc(CS(=O)(=O)c2ccccc2)cc(OCc2ccc(CN3CCC[C@H]3CO)cc2)c1`, with -28.2%; and `C=C1CCC2C(C)(C)C(O)CCC2(C)C1CCC(C)CCOC(C)=O` (stereo not drawn), with 5.36%. Same read-out and setting: then `CC(C)C(O)(CO)CCO[C@@H]1O[C@H](CO[C@H]2OC[C@](O)(CO)[C@H]2O)[C@@H](O)[C@H](O)[C@H]1O` (stereo partly drawn), with -13%. The same measure, in the same setting: then `CC1OC(O[C@H]2CC[C@@]3(C)C(CC[C@]4(C)C3CC=C3C5CC(C)(C)CC[C@]5(C(=O)OC5OC(CO)C(OC6OC(COC7OCC(O)C(O)C7O)C(O)C(O)C6O)C(O)C5O)CC[C@]34C)C2(C)C)C(O)C(O)C1OC1OCC(OC2OCC(O)C(O)C2O)C(O)C1O` (stereo partly drawn), with -15.3%; and `CC(O)C(O)/C=C/C=C/C(=O)O[C@@H]1C=C2COC(=O)[C@]2(O)[C@@]2(C)CCCC(C)(C)C12` (stereo partly drawn), with -18.3%; and `CC1(C)C[C@H]2C3=CCC4[C@@]5(C)CC[C@H](O[C@H]6O[C@H](C(=O)O)[C@@H](O)[C@H](O)[C@H]6O[C@H]6O[C@H](CO)[C@@H](O)[C@H](O)[C@H]6O[C@@H]6O[C@H](CO)[C@@H](O)[C@H](O)[C@H]6O)[C@](C)(CO)C5CC[C@@]4(C)[C@]3(C)CC[C@@]2(C)[C@H](O[C@@H]2OC[C@H](O)[C@H](OC3O[C@H](CO)[C@@H](O)[C@H](O)[C@H]3O)[C@H]2O)[C@@H]1O` (stereo partly drawn), with -19.8%.

Turning to `CCC(C)CC(=O)OC1C(=O)C(CO)=CC(O)C1C(C)C` (stereo not drawn), the Potency was 23.9 µM (active). Consider `C=C[C@](C)(O)CC[C@H]1C(C)=CC(=O)[C@H]2C(C)(C)CCC[C@]12C`, for which the activation was 3.57%. On the same count and under the same terms, then `C[C@H]1CC[C@@]2(OC1)O[C@H]1CC3C4CC[C@H]5C[C@@H](O[C@@H]6O[C@H](CO)[C@H](O[C@@H]7O[C@H](CO)[C@@H](O)[C@H](O[C@@H]8OC[C@@H](O)[C@H](O)[C@H]8O)[C@H]7O[C@@H]7O[C@H](CO)[C@@H](O)[C@H](O)[C@H]7O)[C@H](O)[C@H]6O)[C@H](O)C[C@]5(C)C4=CC(=O)[C@]3(C)[C@H]1[C@@H]2C` (stereo partly drawn), with 6.11%; and `CC(O)(C(=O)O)C1CCC2(C)C1CCC1(C)C2CCC2C3(C)CCC(O)C(C)(COC4OC(CO)C(O)C(O)C4O)C3CCC21C` (stereo not drawn), with 1.53%. Same read-out and setting: the value for `CC1(C)CC[C@]2(C(=O)O)CC[C@]3(C)C(=CCC4[C@@]5(C)CCC(O[C@@H]6OC[C@H](O)[C@H](O)[C@H]6O[C@@H]6O[C@H](CO)[C@@H](O)[C@H](O)[C@H]6O)[C@@](C)(CO)C5CC[C@]43C)[C@@H]2C1` (stereo partly drawn) was 14.3%; that for `Cc1cc(C)c(NC(=O)N(Cc2ccc3c(c2)Cc2ccccc2-3)C2CCCCCC2)c(C)c1` was 15.3%; that for `N#Cc1cccc(-c2nc(-c3cccnc3)no2)c1` was -3.34%.

As to `C=C1C(=O)OC2/C=C(\C)CC3C=C(CC/C=C(\C)CCC12)C(=O)O3` (stereo not drawn), the Potency was 6.59 µM (active). For the molecule `CC1(C)CC[C@]2(C(=O)O)CC[C@]3(C)C(=CCC4[C@@]5(C)CC[C@H](O[C@@H]6O[C@H](CO)[C@@H](O)[C@H](O)[C@H]6O[C@@H]6O[C@H](CO)[C@@H](O)[C@H](O)[C@H]6O)[C@@](C)(CO)C5CC[C@]43C)[C@@H]2C1` (stereo partly drawn), the activation was 9.82%. Regarding `COc1ccc(/C=C\C(=O)O)c(O[C@@H]2O[C@H](CO)[C@@H](O)[C@H](O)[C@H]2O)c1`, the activation was -7.63%. The same measure, in the same setting: then `Cc1ccc2c(n1)Oc1ccc(C(C)C(=O)OCC(=O)N(C)C)cc1C2` (stereo not drawn), with -12.6% and -10.9%.

With `C=C1CC2OC(=O)C(COC)C2C(OC(=O)/C(C)=C\C)CC2(C)OC1=CC2=O` (stereo not drawn), the Potency was 14.8 µM (active). Regarding `Cc1ccc([C@@H]2CC=C(C(=O)O)[C@H](c3ccc(C(C)(C)C)cc3)N2S(=O)(=O)c2ccc(C)cc2)cc1`, the activation was -26.3%. The same measure, in the same setting: then `C=C1CC2C3(C)C(OC(C)=O)CC(=O)OC(C)(C)C3C(O)C(OC(C)=O)C2(C)C2C(=O)OC(C)C(=O)C12C` (stereo not drawn), with -19.8%; and `CC(=O)Nc1ccn(C2COC(COC(=O)c3ccccc3)O2)c(=O)n1` (stereo not drawn), with 16.4%. Same read-out and setting: the value for `O=C(O)c1cccc(CN2C(=O)/C(=C(\c3ccccc3)c3ccc(Cl)cc3)c3ccccc32)c1` was -4.46%.

Source of the values: PubChem BioAssay (NCATS).
